Screening results from PubChem.
HT1080NT lethal = qHTS for induction of synthetic lethality in tumor cells producing 2HG: qHTS for the HT-1080-NT fibrosarcoma cell line; HT-1080-NT fibrosarcoma viability, CellTiter-Glo ATP luminescence, 48 h; Potency, µM (titrated, usually from 46.1 µM), for the others: at the top dose activity, negative = less viability, actives largely listed as cytotoxic; actives 1.6% (n = 360,000);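 further: NT is the 2HG producing partner of a matched IDH1 knockdown line; potency means the concentration at half of the fitted maximal effect; 0% = DMSO-treated cells and -100% = media-only wells without cells; nearly all actives have a fitted effect of over 55% in size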
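Compounds were tested in concentration-response format on HT-1080-NT cells for 48 hours at 37 degrees C. Cell viability came from CellTiter-Glo luminescence; curves were classified by r2, response magnitude and activity.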
DT40 TDP1 no CPT = qHTS for Inhibitors of human tyrosyl-DNA phosphodiesterase 1 (TDP1): qHTS in cells in absence of CPT. actives 15% (n = 420,000). Potency, µM (top dose mostly 46.2 µM), inactives show top-dose activity change, negative = growth inhibition, hits mostly inhibitors. AID 686978, 2013. DT40 Tdp1-/- hTDP1 cells, no CPT, ATP luminescence, 48 h; further: potency means the concentration at half of the fitted maximal effect; nearly all actives have a fitted effect of over 55% in size
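A cellular qHTS used chicken DT40 cells lacking endogenous Tdp1 but carrying stably transfected human TDP1. Compounds were applied without camptothecin, and cell growth kinetics were judged by ATP-dependent luminescence after ≥48 hr.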
ELG1 DNA repair = qHTS screen for small molecules that inhibit ELG1-dependent DNA repair in human embryonic kidney (HEK293T) cells expressing luciferase-tagged ELG1; HEK293T ELG1-luciferase reporter, luminescence, 16 h; DNA damage induced by 5-fluorouridine; Potency, µM (highest dose often 46.1 µM), for inactives: top-dose activity change, negative = inhibition, usual class: inhibitors; actives 2.3% (n = 330,000); AID 504467, 2011; further: potency means the concentration at half of the fitted maximal effect; nearly all actives have a fitted effect of over 55% in size
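DMSO vehicle served as the neutral condition. Each well held 2,000 cells given 5-fluorouridine plus compound; after 16 hr at 37 °C/5% CO2, ONE-Glo was added and luciferase measured 30 min later.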
HT1080 IDH1KD tx = qHTS for induction of synthetic lethality in tumor cells producing 2HG: qHTS for the HT-1080-IDH1KD cell line; HT-1080 IDH1 knockdown viability, ATP luminescence, 48 h; Potency, µM (top dose mostly 46.1 µM), without a hit: top-dose activity, negative = toxicity, actives largely listed as cytotoxic; actives 2% (n = 360,000); AID 686971, 2013;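 further: potency means the concentration at half of the fitted maximal effect; 0% = DMSO wells and -100% = cell-free medium wells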
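HT-1080-IDH1KD cells (IDH1 knocked down), 750/well in RPMI with 5% FBS, treated with compound 48 h at 37 degrees C. Viability by CellTiter-Glo luminescence, normalised to DMSO and no-cell wells; concentration-response curves classed.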
TDP1 cell CPT = qHTS for Inhibitors of human tyrosyl-DNA phosphodiesterase 1 (TDP1): qHTS in cells in presence of CPT | chicken DT40 Tdp1-/-;hTDP1 cells + 20 nM CPT, ATP luminescence, 48 h | Potency, µM (titrated, usually from 46.2 µM), without a hit: at the highest dose activity change, negative = growth inhibition, most hits filed as inhibitors | actives 12% (n = 420,000); further: potency means the concentration at half of the fitted maximal effect; nearly all actives have a fitted effect of over 55% in size
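Chicken DT40 Tdp1-/- cells stably complemented with human TDP1 were seeded at 400 cells/well in medium containing 20 nM camptothecin, exposed to pin-transferred compounds, and grown at 37 °C for at least 48 hr. Viability was read as ATP luminescence.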
IL-1B inflam inh = qHTS for Inhibitors of Inflammasome Signaling: IL-1-beta AlphaLISA Primary Screen; THP-1 LPS/ATP IL-1B secretion, AlphaLISA, 16 h; active compounds read low; activity change, % at 57.5 µM; actives 4.7% (n = 360,000); AID 743279, 2014; in the data active means activity change below about -50%; inconclusive means mostly about -30% to -49%
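THP-1 cells pretreated 1 hr with compounds (up to 57.5 uM final), then stimulated with LPS (250 ng/mL final) plus ATP (1.25 mM final); secreted IL-1B measured by AlphaLISA after 16 hr, decreased signal indicating inhibition.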
* = called active by the depositor; [ ] = dose if it differs, or a comment. This is a sample that favours compounds with a hit; in the whole collection about 19% have one here. Unless noted, the call rests on the fitted dose curve; in most records, active means well fitted curve in the direction sought with a large enough effect; inconclusive means small, poorly fitted or top-dose-only effect, or another doubt; inactive means no such curve, though single readings can be large; an effect the other way counts as inactive or inconclusive. Unless noted, on the % scale 0 is the no-effect control and ±100 the full control effect.

What do the screens show for `Cc1ccccc1CN(C)C(=O)CNC(=O)c1ccc2ccccc2c1`?
HT1080NT lethal: 10%; DT40 TDP1 no CPT: -18%; ELG1 DNA repair: -3%; HT1080 IDH1KD tx: -1%; TDP1 cell CPT: -9%; IL-1B inflam inh: -12

Results for COc1ccc(Cn2nnc(C(=O)Nc3ccc4c(c3)OCCO4)c2N)cc1Br ?
HT1080NT lethal: -22%; DT40 TDP1 no CPT: 2.6µM*; ELG1 DNA repair: inconclusive; HT1080 IDH1KD tx: inconclusive; TDP1 cell CPT: 18µM*; IL-1B inflam inh: 0

How did Cc1ccc(-n2nc3ccc(NC(=O)c4ccc5c(c4)OCO5)cc3n2)cc1 do in these assays?
HT1080NT lethal: -1%[9.24 µM]; DT40 TDP1 no CPT: inconclusive; ELG1 DNA repair: 16%; HT1080 IDH1KD tx: inconclusive; TDP1 cell CPT: inconclusive; IL-1B inflam inh: 11

How did COc1ccc(C2=Nn3c(nnc3-c3ccc(OC)cc3)SC2)cc1 do in these assays?
HT1080NT lethal: inconclusive; DT40 TDP1 no CPT: 1µM*; ELG1 DNA repair: 0%; HT1080 IDH1KD tx: inconclusive; TDP1 cell CPT: 1.8µM*; IL-1B inflam inh: 2

How did CCN(CC)CCSc1nc2ccccc2n1Cc1ccccc1 do in these assays?
HT1080NT lethal: -10%; DT40 TDP1 no CPT: 16µM*; ELG1 DNA repair: -25%; HT1080 IDH1KD tx: -9%; TDP1 cell CPT: inconclusive; IL-1B inflam inh: -18

Results for COc1ccc2cc(C3CC=C(COC(C)=O)CN3S(=O)(=O)c3ccccc3[N+](=O)[O-])n(C(=O)OC(C)(C)C)c2c1 (stereo not given) ?
HT1080NT lethal: -7%; DT40 TDP1 no CPT: -9%; HT1080 IDH1KD tx: -15%; TDP1 cell CPT: inconclusive; IL-1B inflam inh: -8

How did CS(=O)(=O)Nc1ccccc1C(=O)NCCSc1ccc(Cl)cc1 do in these assays?
HT1080NT lethal: inconclusive; DT40 TDP1 no CPT: inconclusive; ELG1 DNA repair: inconclusive; HT1080 IDH1KD tx: -24%; TDP1 cell CPT: inconclusive; IL-1B inflam inh: 17

What do the screens show for `COC1CCCN(C(=O)c2ccc(OC3CCN(S(=O)(=O)N(C)C)CC3)cc2)C1` (stereo not given)?
HT1080NT lethal: 2%; DT40 TDP1 no CPT: inconclusive; ELG1 DNA repair: inconclusive; HT1080 IDH1KD tx: 3%; TDP1 cell CPT: -25%; IL-1B inflam inh: 2

Results for COc1cccc(-c2nnc3n2N=C(c2cc(OC)ccc2OC)CS3)c1 ?
HT1080NT lethal: -2%; DT40 TDP1 no CPT: 15µM*; ELG1 DNA repair: 18µM*; HT1080 IDH1KD tx: -10%; TDP1 cell CPT: inconclusive; IL-1B inflam inh: inconclusive

What do the screens show for `c1ccc(COc2ncnc3c2ncn3CCCN2CCN(c3ccccn3)CC2)cc1`?
HT1080NT lethal: -11%; DT40 TDP1 no CPT: 16µM*; HT1080 IDH1KD tx: -1%; TDP1 cell CPT: inconclusive; IL-1B inflam inh: -26

What do the screens show for `COCCCNc1nc2c(c(=O)[nH]c(=O)n2C)n1CC(O)COc1ccccc1C` (stereo not given)?
HT1080NT lethal: -5%; DT40 TDP1 no CPT: -26%; ELG1 DNA repair: -16%; HT1080 IDH1KD tx: -3%; TDP1 cell CPT: -18%; IL-1B inflam inh: 9

What do the screens show for `COc1ccc2c(c1)O[C@H](c1ccc3c(c1)OCO3)[C@@H](O)C2=O`?
HT1080NT lethal: 0%; DT40 TDP1 no CPT: inconclusive; ELG1 DNA repair: inconclusive; HT1080 IDH1KD tx: -11%; TDP1 cell CPT: 21µM*; IL-1B inflam inh: -6

Results for Cc1ccc(N(CC(O)CN2CCCC2)S(=O)(=O)c2ccc(C)cc2)cc1 (stereo not given) ?
HT1080NT lethal: -5%; DT40 TDP1 no CPT: -12%; ELG1 DNA repair: -8%; HT1080 IDH1KD tx: 8%; TDP1 cell CPT: -9%; IL-1B inflam inh: -20

What do the screens show for `Cc1cccn2c(=O)c3cc(C(=O)NCC4CCCO4)c(=N)n(Cc4cccnc4)c3nc12` (stereo not given)?
HT1080NT lethal: 13%; DT40 TDP1 no CPT: 26µM*; ELG1 DNA repair: -15%; HT1080 IDH1KD tx: 11%; TDP1 cell CPT: 18µM*; IL-1B inflam inh: -11
